Values joined by “and” are separate entries in the source; they are usually repeats but may differ in a detail not shown here. Equal values may be shown once. The panel holds about 83,000 compounds, 20% with a hit somewhere; the sample as a whole holds those more often.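 Cell lines were cultured in 96-well plates, exposed to a single compound concentration, and assessed for percent growth 48 hours later.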 Active and inactive are the calls of the source. Rule for the calls: active = growth percent below 10; inactive = the rest.
Assays:
Experiment in all cases: NCI-60 one-dose screen, 48 h (100 = growth as untreated, 0 = no growth, -100 = all killed)
Conditions in all cases: 10 µM unless noted
[1] = test system: DU-145 prostate
[2] = test system: K-562 leukemia
[3] = test system: MALME-3M melanoma
[4] = test system: MDA-MB-231 breast
[5] = test system: RXF 393 renal
[6] = test system: SF-268 CNS
[7] = test system: SF-295 CNS
[8] = test system: SF-539 CNS
[9] = test system: UACC-257 melanoma
[10] = test system: M14 melanoma

Measured: growth

CC12OC(CC(O)C1O)n1c3ccccc3c3c4c(c5c6ccccc6n2c5c31)C(=O)N(CCN1CCOCC1)C4=O (stereo not given)
active: [1] 3.22% | [2] 7.56% | [3] -18% | [5] -6.91% | [7] -14.5% | [8] 6.03% | [10] -3.54%
inactive: [4] 44.2% | [6] 17.9% | [9] 14.7%

CN1Cn2c(ccc2C(F)(F)F)C(=O)CS1(=O)=O
inactive: [1] 114% | [2] 110% | [3] 90.2% | [4] 106% | [5] 135% | [6] 108% | [7] 103% | [8] 94.3% | [9] 102% | [10] 104%

Cn1c(=O)c2c(nc(Nc3cc(=O)[nH]c(=O)[nH]3)n2Cc2ccccc2)n(C)c1=O
active: [1] 2.17%
inactive: [2] 87.5% | [3] 103% | [4] 99.7% | [5] 81.7% | [6] 24.9% | [7] 101% | [8] 94.2% | [9] 47.3% | [10] 91.8%

CCN1C(=S)N(CC)C2C1NC(=S)N2/N=C/C=C/c1ccccc1 (stereo not given)
active: [5] 2.31%
inactive: [1] 30.6% | [2] 15.5% | [3] 28% | [4] 52.7% | [6] 55.6% | [7] 19.6% | [8] 11.4% | [9] 41.7% | [10] 24.8%

O=C(CCCOc1ccc(Br)cc1)Nc1ncc(Cc2ccc(F)cc2)s1
inactive: [1] 79.8% | [2] 37.1% | [3] 73.1% | [4] 79.5% | [5] 69.2% | [6] 73% | [7] 68.9% | [8] 68.3% | [9] 93.4% | [10] 51%

Cc1ccc(C(=O)c2ccc(CC(=O)N=Nc3c(O)[nH]c4ccc(OC(F)(F)F)cc34)n2C)cc1
inactive: [1] 102% | [2] 92.5% | [3] 126% | [4] 92.4% | [5] 104% | [6] 93.2% | [7] 101% | [8] 102% | [9] 102% | [10] 97.6%

COc1ccc(/C(C)=C(\c2ccc(OCCN3CCCCCC3)cc2)c2ccc(OC(=O)C3CCCCC3)cc2)cc1
active: [1] -12.1% | [2] -23.5% | [3] -81.2% | [4] -84.1% | [5] -83.1% | [6] -30.6% | [7] -90.3% | [8] -85.4% | [9] -71.4% | [10] -70.4%

C=C(CNCCO)[C@@H]1CC[C@]2(CO)CC[C@]3(C)[C@H](CC[C@@H]4[C@@]5(C)CCC(NCCc6ccc(O)cc6)C(C)(C)[C@@H]5CC[C@]43C)[C@@H]12 (stereo not given in full)
active: [1] -84.1% | [2] -57.3% | [3] -86.8% | [4] -80% | [5] -85.7% | [6] -74.8% | [7] -85.4% | [8] -93.6% | [9] -86.3% | [10] -91.6%

Nc1n[nH]c2cccc(C#Cc3cccc(C(=O)Nc4ccc(CN5CCOCC5)c(C(F)(F)F)c4)c3)c12
inactive: [1] 69.5% | [4] 28.8% | [6] 55% | [9] 40.1%
active: [2] 4.19% | [3] -3.92% | [5] -4.45% | [7] 2.26% | [8] -54.5% | [10] 5.11%

C=C(CNCCc1ccc(O)cc1)[C@@H]1CC[C@]2(CO)CC[C@]3(C)[C@H](CC[C@@H]4[C@@]5(C)CCC(NCCc6ccc(O)cc6)C(C)(C)[C@@H]5CC[C@]43C)[C@@H]12 (stereo not given in full)
active: [1] -98.6% | [2] -72.9% | [3] -88.2% | [4] -87.1% | [5] -91.2% | [6] -81.5% | [7] -92.9% | [8] -88.2% | [9] -80.5% | [10] -85.4%

COc1ccc(N2CCN(S(=O)(=O)c3oc(-c4ccccc4)nc3C#N)CC2)cc1
inactive: [1] 104% | [2] 15.3% | [3] 69.6% | [4] 77.2% | [5] 66.4% | [6] 102% | [7] 104% | [8] 68.2% | [9] 88% | [10] 47.4%

CCCCCCCCCCCCC[C@H](O)C[C@H](O)[C@H](C)N
active: [5] 8.68% [1.25 µM]
inactive: [1] 96.9% [1.25 µM] | [2] 102% [1.25 µM] | [3] 132% [1.25 µM] | [4] 90% [1.25 µM] | [6] 115% [1.25 µM] | [7] 108% [1.25 µM] | [8] 100% [1.25 µM] | [9] 113% [1.25 µM] | [10] 95.9% [1.25 µM]

COc1ccc(/C=C2/C(=O)N=C3N2NC(c2ccccc2)=CN3c2ccccc2)cc1
inactive: [1] 114% | [2] 108% | [3] 102% | [4] 107% | [5] 89.7% | [6] 98.5% | [7] 103% | [8] 94.8% | [9] 108% | [10] 98.3%

Cc1c(C(C)(C)O)cn2ncnc(Oc3ccc(NC(=O)Nc4ccc(Cl)c(C(F)(F)F)c4)cc3)c12
inactive: [1] 57.6% | [2] 14.9% | [3] 51.2% | [4] 32.2% | [5] 39% | [6] 45.3% | [7] 16% | [8] 25.9% | [9] 66.5% | [10] 36.7%

CCOc1ccc(C(=O)Cc2ccccc2)cc1
inactive: [1] 105% and 112% | [2] 108% and 103% | [3] 101% | [4] 113% and 102% | [5] 117% and 96.4% | [6] 110% and 117% | [7] 121% and 89.3% | [8] 101% and 116% | [9] 110% and 99.2% | [10] 114% and 106%

C/C=C(/C)C(=O)O[C@@H]1CC(C)(C)CC2C34OC(=O)[C@@]21CC[C@@]3(C)[C@]1(C)CCC2C(C)(C)C(=O)CC[C@]2(C)C1C[C@@H]4Cl (stereo not given in full)
inactive: [1] 104% | [2] 85.6% | [3] 90.8% | [4] 93.4% | [5] 108% | [6] 93% | [7] 97.3% | [8] 85% | [9] 89.8% | [10] 93.1%

COc1ccc2c(c1)c(C(=O)c1nc(-c3cn(C)c4ccccc34)no1)cn2C
inactive: [1] 111% | [2] 72% | [3] 83.4% | [4] 104% | [5] 100% | [6] 103% | [7] 90% | [8] 97.2% | [9] 89% | [10] 104%

Cc1[nH]c(C(=O)Nc2nc3ccc(NC(=O)CCN)cc3s2)c(Cl)c1Cl
active: [2] 6.04%
inactive: [1] 48.4% | [3] 53.8% | [4] 51% | [5] 81.9% | [6] 56.2% | [7] 95.7% | [8] 52.1% | [9] 96.8% | [10] 44.1%

O=c1ccc2nc(-c3ccccn3)nn(-c3ccccc3)c-2c1
active: [2] -8.79% | [3] -20.6%
inactive: [1] 91% | [4] 68.4% | [5] 65% | [6] 98% | [7] 96.3% | [8] 103% | [9] 60.3% | [10] 90.3%

Cc1oc2c(Cc3ccc(NC(=O)c4ccc(Cl)cc4)cc3)ncnc2c1C(=O)NO
inactive: [1] 105% | [2] 78.3% | [3] 93.9% | [4] 108% | [5] 97.6% | [6] 97.6% | [7] 95.3% | [8] 104% | [9] 84% | [10] 99.6%

COc1ccc(/C=C2\COc3ccc(O)c(O)c3C2=O)c(OC)c1OC
inactive: [1] 13.9% | [3] 24.2% | [5] 50.8% | [6] 48% | [7] 91.7% | [9] 45.6% | [10] 38.4%
active: [2] 9.86% | [4] -2.18% | [8] -9.26%

N#Cc1c(-c2cccc(F)c2)cc(-c2cccnc2)[nH]c1=O
inactive: [1] 107% | [2] 95.3% | [3] 103% | [4] 104% | [5] 112% | [6] 103% | [7] 102% | [8] 99.3% | [9] 112% | [10] 102%

COC(=O)/C=C1/SC(=Nc2ccc([N+](=O)[O-])cc2)N(CCc2c[nH]c3ccccc23)C1=O
inactive: [1] 66.8% | [2] 25.8% | [3] 86.5% | [4] 72.1% | [5] 70.4% | [6] 75.7% | [7] 84.2% | [8] 79.6% | [9] 71.6% | [10] 52%

N=C1/C(=C2\NC3C=CC=CC3S2)C(c2ccc(Cl)cc2)C2C(=O)N(c3ccccc3)C(=S)N12 (stereo not given)
inactive: [1] 114% | [2] 102% | [3] 100% | [4] 102% | [5] 95.7% | [6] 99.5% | [7] 103% | [8] 99.4% | [9] 107% | [10] 102%

— PubChem BioAssay (NCI)
